Experimental data as given in PubChem BioAssay AID624351 (Southern Research Specialized Biocontainment Screening …, 2012).
The whole screen tested about 2,400 compounds, of which about 1,400 (58%) were called active. The set was probably picked from earlier hits. The list shows a part of the results. Values without a mark were called inactive.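 Rule for the calls: active = inhibition of 30% or more at any tested dose; inconclusive = primary hits over the limit that were never retested; inactive = the rest.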

Test: ADP Hunter readout inhibition without MgcRacGAP – biochemical, coupled enzyme counter-screen, artefact control for MgcRacGAP inhibitor project, dose response (AID 624351);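 note: signal is the ADP detection kit reading of free GDP without any GAP enzyme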;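 for inhibition: 0% = median positive control wells and 100% = median negative control wells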
Conditions: fluorescence, no MgcRacGAP; series mostly up to 80 µM; inhibition: at the top concentration

SMILES	inhibition	IC50
CC(C(=O)Nc1ccc(F)c(F)c1)N1CCN(C)CC1 (stereo not given)	14.6%	–
COc1ccc2nc(/N=C(\N)NC(=O)N3c4ccccc4Sc4ccccc43)nc(C)c2c1	-3.01%	–
COc1ccc(NC(=O)c2ccc(NC(=O)CN3CCN(c4ccc(O)cc4)CC3)cc2)cc1	–	76.7 µM (active)
COc1ccc(NC(=O)c2cc3ccc(O)cc3o/c2=N\O)cc1	–	57.4 µM (active)
COc1ccc(N2CCN(C(c3cccs3)C(C)NC(=O)c3ccco3)CC2)cc1 (stereo not given)	28%	–
Nc1ccc(N(c2ccccc2)c2ccc(N)cc2)cc1	–	9.3 µM (active)
CN(C)c1ccc(N=C/C=C2/N(C)c3ccccc3C2(C)C)cc1	–	20.6 µM (active)
COc1ccccc1C(=O)N1CCN(Cc2cccnc2)CC1	4.78%	–
Cc1oc(-c2ccccc2)cc1C(=O)Nc1ccc(N(C)C)cc1	–	65.5 µM (active)
COc1cccc(CN2CCN(C(=O)c3ccco3)CC2)c1OC	14.7%	–
O=C(N/N=C/c1ccc(N2CCOCC2)s1)c1ccc(O)cc1	–	25.2 µM (active)
CC(=O)Nc1ccc(N=Nc2ccc(O)cc2)cc1	–	24.5 µM (active)
COc1cc(/C=N/NC(=O)CCN2CCCCC2)ccc1O	–	34.3 µM (active)
Nc1ccc2c(c1)OC1(CCCC1)O2	–	26 µM (active)
CCOC(=O)c1[nH]c(=S)n(Cc2ccccc2)c1C(=O)OCC	–	41.9 µM (active)
CN(C)c1ccc(NS(=O)(=O)c2ccc(Cl)cc2)cc1	–	33.7 µM (active)
CS(=O)(=O)N1CCN(C2C3CC4CC(C3)CC2C4)CC1 (stereo not given)	19.5%	–
COc1ccc2c(c1)-c1nc(/N=C/c3cccc(OC)c3O)sc1CC2	–	29.2 µM (active)
COc1cc(/C=C2/C(=O)ON=C2c2ccccc2)ccc1O	22.2%	–
CCOc1cc(/C=N/n2cnnc2)ccc1O	–	34 µM (active)
Cc1ccc(S(=O)(=O)N2CCN(C(=O)CN3CCN(c4ccc(O)cc4)CC3)CC2)cc1	–	34.6 µM (active)
CC1(C)O[C@@H]2[C@H](O1)[C@@H](COS(=O)(=O)O)O[C@H]2n1c(=S)[nH]c2c(=O)[nH]c(N)nc21	–	55.7 µM (active)
O=C(Nc1ccc(O)cc1)c1cccc(Oc2ccc([N+](=O)[O-])cc2)c1	–	48.2 µM (active)
COc1cc(/C=N/NC(=O)c2cc[n+]([O-])cc2)ccc1O	–	35.7 µM (active)
CCOc1ccccc1CN(CCc1ccc2c(c1)OCO2)Cc1ccccn1	17.6%	–
CSc1nc(/C=C2\C=Nc3ccccc32)c(O)n1C	–	45.4 µM (active)
COc1ccc(-c2cn[nH]c2-c2ccc(O)cc2O)cc1OC	–	57.6 µM (active)

SMILES	inhibition	IC50
O=C(CN1CCc2ccccc2C1)Nc1ccccc1C(F)(F)F	8.43%	–
O=[N+]([O-])c1ccc(Oc2cccc3cccnc23)c([N+](=O)[O-])c1	8.96%	–
COc1ccc(CN2CCN(Cc3ccccc3F)CC2)cc1OC	21.7%	–
Cc1c(N=C2C=C(Br)C(=O)C(Br)=C2)c(=O)n(-c2ccccc2)n1C	–	24.2 µM (active)
COc1cc(/C=C2\SC(=Nc3ccc(Cl)c(C(=O)O)c3)NC2=O)c(Br)c(Br)c1O	–	37.5 µM (active)
C=C1CC(C(=O)N/N=C/c2ccc(O)cc2)C1	–	45.9 µM (active)
COc1ccc(C=Nc2ccc3[nH]ncc3c2)c(O)c1	–	38.4 µM (active)
COc1cc(/C=N\NC(=O)c2c(C)nc3cc(C)ccn23)ccc1O	–	50.4 µM (active)
COc1cc(N2C(=O)C=CC2=O)ccc1N1C(=O)C=CC1=O	3.9%	–
Cc1ccc(CN2CCN(Cc3ccco3)CC2)cc1	24.4%	–
COc1cc(CNc2ccc3[nH]c(=O)[nH]c3c2)ccc1OCc1ccccc1	21.1%	–
CCOC(=O)CCNC(C)C1COc2ccccc2O1 (stereo not given)	12.8%	–
CC1=NN(c2ccc(Cl)c(C(=O)O)c2)C(=O)/C1=C/c1ccc(-c2ccccc2[N+](=O)[O-])o1	8.7%	–
Nc1nc(N)c2[nH]c(=S)[nH]c2n1	29.5%	–
COc1ccc(OCC(O)CN2CCCC2)cc1 (stereo not given)	9.45%	–
O=C(Cn1sc2ccccc2c1=O)Nc1ccccc1	-1.87%	–
C=CCSC1=N/C(=C\C=C\c2ccco2)C(=O)S1	-7.09%	–
O=C1NC(=S)NC1=Cc1ccco1	–	inactive
COc1cc(OC)c(Cl)cc1N	–	43.9 µM (active)
COc1cc(/C=N/NS(=O)(=O)c2ccc(C)c([N+](=O)[O-])c2)ccc1O	–	37.1 µM (active)
COc1cccc(CNc2ccc3[nH]c(=O)[nH]c3c2)c1OCc1ccccc1Cl	–	83.9 µM (active)
COc1cc(/C=C/C(=O)OCC(=O)Nc2ccc3c(c2)OCO3)ccc1O	–	42.1 µM (active)
Cc1cc(C)cc(NC(=O)C(NCCN2CCOCC2)c2ccccc2)c1 (stereo not given)	29.4%	–
Cc1cccc(CN2CCN(C(C)C(=O)NC(C)c3ccccc3)CC2)c1 (stereo not given)	27.7%	–
CN(C)CCO/N=C(\c1ccc(Br)cc1)c1cccnc1	17.3%	–
CCOc1cc(/C=N/NC(=O)c2c(-c3ccccc3)noc2C)ccc1O	–	60.4 µM (active)
Cc1ccccc1OCCn1c(=S)[nH]c2c(N)ncnc21	–	68.2 µM (active)

SMILES	inhibition	IC50
COc1cccc2c1C(=O)c1c(O)c3c(c(O)c1C2=O)CC(O)(C(C)=NNC(=O)c1ccc(Cl)c(Cl)c1)CC3OC1CC(N)C(O)C(C)O1 (stereo not given)	3.28%	–
COCCNC(=O)CN(C(=O)Cn1nnc2ccccc21)c1ccc(C)cc1	5.89%	–
O=C1CCCC2=C1Sc1ccc(Cl)cc1N2	–	65.6 µM (active)
O=C1NC(=NCc2ccccc2)S/C1=C/c1ccc(O)cc1	–	20.1 µM (active)
COc1cc2cc(-c3ccc(O)cc3O)nc(C)c2cc1OC	–	45.1 µM (active)
CC(C)CN(Cc1c(O)ccc2ccccc12)CC(C)C	–	53.2 µM (active)
O=[N+]([O-])c1cccc(/C=N/n2c(-c3cccnc3)n[nH]c2=S)c1	–	24.9 µM (active)
Oc1ccc(Br)cc1C=Nc1ccc2c3c(cccc13)CC2	–	79.9 µM (active)
COC(=O)C1=C(O)/C(=C\c2ccc(O)c(OC)c2)N=C1C	–	20 µM (active)
COc1ccc(NCc2ccc([N+](=O)[O-])s2)c(OC)c1	–	33.3 µM (active)
CN1CCN(/N=C/c2nc(-c3ccc(Cl)cc3)n3ccccc23)CC1	–	41.9 µM (active)
COc1cc(/C=N/N=C(\N)c2nonc2N)ccc1O	–	30.3 µM (active)
CC(C)COc1ccc(N)cc1OCC(C)C	–	46.2 µM (active)
O=S(=O)(O)c1cc(O)c(N=Nc2ccc(O)cc2O)c2ccccc12	–	30.7 µM (active)
CCN1CCN(CC(=O)Nc2cc(C(F)(F)F)ccc2OCCOC)CC1	28.5%	–
CCN1CCN(CCOc2ccccc2OCc2ccccc2)CC1	21.5%	–
CCN(CC)S(=O)(=O)c1ccc(C)c(NC(=O)CN2CCN(C)CC2)c1	11.1%	–
COc1ccc(C2NC(=O)C(C#N)=C(S)N2c2ccccc2)cc1OC (stereo not given)	1.58%	–
C/C(CC(=O)Nc1ccc(N(C)C)cc1)=N\NC(=O)c1ccc(F)cc1	–	46.5 µM (active)
CCN=c1scc(C)n1/N=C/c1cc(Br)c(O)c(OC)c1	–	28.7 µM (active)
O=C(CN1CCCCCC1)NN(Cc1ccccc1)c1ccccc1	13.4%	–
CCN(CC)CCCNCC(=O)Nc1ccc2c(c1)CCC2	17.8%	–
NSc1nc(N)c2nc(-c3ccccc3)c(-c3ccccc3)nc2n1	5.16%	–
CCN(CC)S(=O)(=O)c1ccc(N/N=C/c2ccc(O)cc2)nc1	–	38 µM (active)
Nc1ccc(Nc2ccccc2)c(Cl)c1	–	15.9 µM (active)
Cc1cccc(N2CCC(N=CN(C)C)=N2)c1	–	27.8 µM (active)
Cc1ccc(/C=N/Nc2ccc(Cl)c(C(=O)O)c2)s1	–	67.4 µM (active)

SMILES	inhibition	IC50
COc1cc(/C(C)=N\NC(=O)CSc2nc3ccccc3n2C)ccc1O	–	39.3 µM (active)
Nc1ccc(N2CCN(c3ccc(F)cc3)CC2)cc1	–	19.9 µM (active)
CN(C)c1ccc(NC(=O)CCN2C(=O)c3cccc([N+](=O)[O-])c3C2=O)cc1	–	72.7 µM (active)
Cc1ccc(-c2ccc(/C=C3\C(=O)ON=C3c3ccccc3)o2)c([N+](=O)[O-])c1	3.06%	–
COc1cc2c(cc1NCc1ccc3c(c1)OCO3)oc1ccccc12	13.4%	–
FC(F)(F)c1cccc(N2CCC(N=CN3CCCCCC3)=N2)c1	–	50 µM (active)
COc1ccc(NCc2ccsc2)cc1	–	28.9 µM (active)
COc1cc(/C=C(/NC(=O)c2ccccc2)C(=O)Nc2ccc(O)cc2)c([N+](=O)[O-])cc1OC	–	58 µM (active)
Nc1ccc(N2CCN(c3ccc(Cl)c(Cl)c3)CC2)cc1	–	20.5 µM (active)
CC1CCC/C(=C\Nc2ccc(O)cc2)C1=O (stereo not given)	–	31.8 µM (active)
Cc1cc(OCCCN2CCN(Cc3ccccc3)CC2)ccc1[N+](=O)[O-]	24.2%	–
Cc1[nH]nc(-c2ccc(O)cc2O)c1Oc1ccccc1	–	34.3 µM (active)
Nc1ccc(Nc2nc(-c3cc4ccccc4oc3=O)cs2)cc1	24.4%	–
COc1ccc(/C=N/n2c(-c3n[nH]c4c3CCC4)n[nH]c2=S)c(OC)c1OC	–	65.7 µM (active)
CCN(CC)c1ccc(Nc2nc(Cl)ncc2Br)cc1	–	49.4 µM (active)
Cn1c(-c2cccc([N+](=O)[O-])c2)cnc1NCc1cccc([N+](=O)[O-])c1	22.6%	–
NNc1ccc([N+](=O)[O-])c2[nH][nH]c(=O)c12	-1.61% [at 10 µM]	–
Cc1cc(C)n(CCC(=O)N/N=C/c2ccc(O)cc2)n1	–	74.1 µM (active)
COCCCNCCCCOc1c(Cl)cc(C)cc1Br	18.9%	–
O=C1N/C(=C\c2ccc(O)cc2)C(O)=C1C=NCc1ccccc1	–	16 µM (active)
Cc1sc2ncnc(N(C)CCc3ccccn3)c2c1C	23.9%	–
CC(=O)N(C1=C(Cl)C(=O)c2ccccc2C1=O)c1ccc(C(=O)O)cc1	0.61%	–
C=CCc1cc(OC)ccc1OCCN1CC(C)OC(C)C1 (stereo not given)	28.6%	–
Cc1cc(Cl)cc(C)c1OCCOCCNCc1ccccc1	16.7%	–
